# Pf growth 96h = P. falciparum growth inhibition at 96 hours; P. falciparum luciferase reporter growth, 96 h; Potency, µM (top dose mostly 28.7 µM), inactives show at the top dose activity change, negative = inhibition, most hits filed as inhibitors; 320,000 compounds, 6.9% hits; active = well fitted inhibition curve with a large enough effect; inconclusive = small, poorly fitted or top-dose-only effect, or another doubt; inactive = no such curve, though single readings can be large or run the other way; also: potency is read from the fitted curve at half-maximal effect; % is scaled to controls: 0 for no effect and ±100 for the full control effect
#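 Two parasite generations (96 h, 37 C, 5% CO2) of compound exposure in infected erythrocytes (0.05% parasitemia, 2% hematocrit). Luciferase-reporter P. falciparum; decreased luminescence indicates inhibited growth, aimed at apicoplast-acting delayed death.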
# NS1 function inh = blocks influenza NS1 protein function; 270,000 compounds, 0.4% hits; Potency, µM (series often up to 46.1 µM), for inactives: at the highest dose activity, positive = more growth; also: potency is read from the fitted curve at half-maximal effect; actives are rising curves; nearly all actives have a fitted effect of over 50% in size
#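 OD600 was taken as the measure of yeast growth restored by compound in an NS1-expressing S. cerevisiae strain. Cells had been washed out of glucose medium and diluted 1:100 into galactose -URA medium, pH 6.0.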
# Pf growth 48h = P. falciparum growth inhibition at 48 hours (one generation); P. falciparum luciferase growth in erythrocytes, 48 h; Potency, µM (top dose mostly 28.7 µM), for inactives: at the highest dose activity change, negative = inhibition, actives largely listed as inhibitors; 310,000 compounds, 5.9% hits; active = well fitted inhibition curve with a large enough effect; inconclusive = small, poorly fitted or top-dose-only effect, or another doubt; inactive = no such curve, though single readings can be large or run the other way; also: potency is read from the fitted curve at half-maximal effect; % is scaled to controls: 0 for no effect and ±100 for the full control effect
#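 Luciferase-expressing parasites in RBCs, 2% Hct / 0.1% parasitemia final; RPMI 1640 + 0.5% Albumax; 37 C, 5% CO2, one generation; luminescence read-out, lower signal = inhibition.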
# CHX counter = counter-screen hit for Shiga toxin inhibitors, cycloheximide; AID 2314; 300,000 compounds, 12% hits; cell reporter, cycloheximide protein synthesis inhibition counterscreen; max response, %; in the data active = max response mostly above about 13%, no sharp cut-off; inactive = mostly below about 14%; also: read at 38.3 µM for the half of the compounds with a filed dose; 0% is about no effect
# Shiga toxin inh = Shiga toxin inhibition | Vero cells, Shiga toxin protein synthesis inhibition reporter | 290,000 compounds, 9.2% hits | inhibition, % at 38.7 µM | AID 2315; in the data active = inhibition mostly above about 28%, no sharp cut-off; inactive = mostly below about 43%; also: 0% is about no effect
# SARS PLP yeast = inhibitors of SARS-CoV papain-like protease in yeast; S. cerevisiae expressing SARS-CoV PLpro, growth rescue; Potency, µM (highest dose often 32.9 µM), for the others: at the top dose activity, positive = growth rescue, hits mostly activators; 330,000 compounds, 0.19% hits; AID 485353; also: potency is read from the fitted curve at half-maximal effect; 0% is about no effect; nearly all actives have a fitted effect of over 55% in size
# Starred values were filed as active, the others as inactive; u = inconclusive; x = no result given. Only some compounds are listed: those with a hit (about 21% of all), similar ones and a draw of the others. Unless noted, calls follow the shape of the full dose curve.
SMILES,Pf growth 96h,NS1 function inh,Pf growth 48h,CHX counter,Shiga toxin inh,SARS PLP yeast
C=CC[C@H](CC(=O)OC(C)(C)C)C(=O)OC[C@H]1CCCN1C(=O)[C@H](CC=C)CC(=O)NCCO,x,x,x,x,x,-13%
CC(C(=O)NC(C)(C)C)N(C(=O)CS(=O)CC(=O)Nc1ccc(F)cc1)c1ccccc1F (stereo not given),u,x,4%,9,9,-2%
COc1ccc(OC)c(/C=N/N(CCC#N)C2=NS(=O)(=O)c3ccccc32)c1,u,-2%,0%,-3,-3,1%
O=C(NC1CCCc2ccccc21)c1cncc(Br)c1 (stereo not given),u,-23%,x,0,-16,-21%
Cc1ccc(S(=O)(=O)N2CCN(Cc3cc(C(C)(C)C)ccc3O)CC2)cc1,u,-2%,12µM*,1,-17,-7%
COc1cc(C(=O)Nc2nc3ccccc3[nH]2)ccc1OC(F)F,-67%,-8%,139%,39*,62*,0%
COC(=O)[C@@]1(Cc2ccc(OC)cc2)[C@H]2c3cc(C(=O)N4CCCC4)n(Cc4ccc(OC)c(OC)c4)c3C[C@H]2CN1C(=O)c1ccccc1,1.5µM*,14%,u,-2,-14,8%
CCOC(=O)c1ccc(-[n+]2c(-c3ccccc3)cc(-c3ccccc3)cc2-c2ccccc2)cc1,1.2µM*,x,2.9µM*,x,x,-1%
Cc1ccc(N(CCC#N)C(=O)CN2C(=O)NC(Cc3ccccc3)C2=O)cc1 (stereo not given),17%,x,10%,-1,5,0%
O=C(Nc1nccs1)C1CC(=O)N(CCc2ccccc2)C1 (stereo not given),28%,x,-8%,x,x,-4%
COc1ccc(C(O)Cn2cc([N+](=O)[O-])nc2C)cc1 (stereo not given),54%,-1%,32%,-2,-5,0%
CN1CCc2c(sc3c2C(=O)NC(c2ccccn2)N3)C1 (stereo not given),-5%,-4%,28%,21*,2,-2%
COc1ccc(C)cc1NC(=O)CN(c1ccccc1)S(C)(=O)=O,u,-3%,2%,-4,43,-3%
COc1ccc(NC(=O)c2csc(C)c2)cc1OC,244%,0%,12%,25*,30*,-3%
O=C(COC(=O)c1ccco1)NCc1ccccc1Cl,11%,x,5%,32*,86*,-1%
COc1ccc(Nc2cc(C(=O)NCCCN3CCN(C)CC3)c3ccccc3n2)c(OC)c1,167%,-10%,u,30,2,-3%
O=c1cc(NCc2ccc3c(c2)OCO3)[nH]c(=O)n1-c1ccc(Cl)cc1,14%,7%,-15%,3,1,13%
CC(=O)Oc1cccc(/C=C2\C=C(c3ccc(C)cc3)OC2=O)c1,1%,0%,-1%,17*,55,-2%
Cc1cc(Oc2ccc(-c3ccccc3)cc2)nc(N2CCOCC2)n1,u,-69%,u,-5,-16,2%
COC(=O)[C@@]1(Cc2ccc(OC)cc2)[C@@H]2[C@@H](CC(=O)[C@H]2CC(=O)C(=O)N(C)C)CN1C(=O)c1ccccc1,u,-14%,u,-4,-19,3%
COc1ccccc1NC(=O)C1=C(C)NC2=C(C(=O)CC(c3ccc(OC)c(OC)c3)C2)C1c1coc2ccccc2c1=O (stereo not given),0%,29%,12µM*,-2,7,-29%
Cc1ccccc1Cn1nnc(C(=O)Nc2ccc3c(c2)OCCO3)c1N,121%,x,113%,x,x,-1%
COc1ccc(S(=O)(=O)Nc2ccccc2N2CCOCC2)cc1[N+](=O)[O-],9%,-5%,13µM*,-1,-7,-4%
COc1ccc(/C=C2\SC(=S)N(CC3CCCO3)C2=O)cc1 (stereo not given),28%,-1%,10%,20*,13,-2%
CC(=O)Nc1ccc([C@H]2[C@H](C)CC[C@H]3C(=O)N4[C@@H](CC[C@@H](C)[C@@H]4c4ccc(NC(C)=O)cc4)C(=O)N32)cc1,-74%,-25%,-26%,-1,-2,5%
SMILES,Pf growth 96h,NS1 function inh,Pf growth 48h,CHX counter,Shiga toxin inh,SARS PLP yeast
Cc1noc(C)c1NC(=O)N(C)C[C@H]1Oc2ccc(NC(=O)CCN3CCOCC3)cc2C(=O)N([C@H](C)CO)C[C@@H]1C,x,x,x,x,x,3%
C#CCOCCOCCOCCNc1nc(N2CCN(C(=O)CCCCCCCCCCNC(=O)Cn3cc(C[C@@H](C)O)nn3)CC2)nc(N2CCN(C(=O)CCCCCCCCCCNC(=O)[C@@H](CCC(=O)O)n3cc(CCCCCN)nn3)CC2)n1,u,x,1µM*,x,x,-1%
O=C(Nc1ccsc1C(=O)O)c1ccc(Cl)cc1,61%,-38%,x,27*,85*,-5%
O=C(NCCc1ccc(Cl)cc1Cl)C1=CC=CN2CCS(=O)(=O)N=C12,-1%,x,-25%,x,x,-5%
Cc1nc2sc(-c3ccccc3)cc2c(=O)n1/N=C/N(C)C,25%,-3%,322%,37*,72*,1%
CCCc1cc(N2CCOCC2)n2nc(C)c(-c3ccccc3)c2n1,-4%,2%,-2%,18*,-9,0%
C=C(C(=O)c1ccccc1)C(C)C(=C)C(=O)c1ccccc1,10µM*,-14%,u,38*,17,-31%
COc1cccc(C(=O)NCC(=O)OCc2ccc(F)cc2Cl)c1,24%,-20%,12%,-1,17,4%
Cc1sc(=NC(=O)c2ccco2)n(C)c1-c1ccc(Cl)cc1,10µM*,-14%,u,3,47,-11%
O=C(Nc1cccc(O)c1)c1cccc(S(=O)(=O)Nc2cccc(O)c2)c1,1.9µM*,12%,1%,-2,x,8%
CC(=O)Nc1ccc(N2C(=O)CSC2c2ccccc2)cc1 (stereo not given),u,2%,-4%,-5,29,0%
N#Cc1c(-c2ccc(C(F)(F)F)cc2)cc(-c2ccccc2)[nH]c1=S,u,11%,1%,-1,8,-9%
CCOC(=O)c1cc(-c2ccncc2)nc2c1c(C)nn2C,3.3µM*,-70%,x,7,16,-15%
CC1Sc2ccc(S(=O)(=O)CCC(=O)NCc3ccc(Cl)cc3)cc2NC1=O (stereo not given),u,-7%,-4%,-1,-2,2%
CC(C)CNC(=O)C1CCN(c2ccc(S(=O)(=O)N3CCOCC3)cc2[N+](=O)[O-])CC1,u,-7%,u,-6,-3,3%
NNC(=S)NC1CCCCCCCCCCC1,10µM*,-1%,u,-4,5,0%
Cc1c(C(=O)NCCC2=CCCCC2)cccc1[N+](=O)[O-],u,-7%,41%,35*,94*,2%
Cc1ccc(/C=C/c2ccc(N(C)C)cc2)[n+](C)c1,219%,2%,1.2µM*,-5,15,1%
CN(C)CCNC(=O)c1csc(Nc2cccc3ccccc23)n1,u,4%,u,-4,x,x
CC(=O)N1CCN(c2ccc(NC(=O)c3ccccc3)cc2)CC1,u,-8%,54%,23*,39*,-14%
CCn1ccnc1CN1CCC(n2nccc2NC(=O)c2ccccc2OC)CC1,-11%,6%,16%,-3,-6,0%
COc1ccc(Nc2ccc(S(=O)(=O)N3CCCCC3)cc2[N+](=O)[O-])cc1,-25%,2%,-15%,0,8,5%
CCCCCc1ccc(CC(=O)O)cc1,9.3µM*,-226%,10%,10,5,-24%
COC(=O)c1cccc(NC(=O)CCc2ccccc2)c1,-6%,-6%,103%,58*,57*,15%
